Source: PubChem BioAssay (NCI)
About 83,000 compounds went through this panel and 20% of them were active in at least one assay; those are over-represented in the sample as a whole.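 Negative percent growth values reflect cell death: -40 means 40% of the cells present at the start died, and -100 means all died.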 Activity calls are given as the source filed them. The calls were made as follows: active = growth percent below 10; inactive = the rest.

What was measured:
Assay in all cases: NCI-60 one-dose screen, 48 h (100 = growth as untreated, 0 = no growth, -100 = all killed)
Details in all cases: 10 µM unless noted
BT-549 breast = test system: BT-549 breast
MDA-MB-435 melanoma = test system: MDA-MB-435 melanoma
SW-620 colon = test system: SW-620 colon
MCF7 breast = test system: MCF7 breast
HCT-116 colon = test system: HCT-116 colon
HCC-2998 colon = test system: HCC-2998 colon
KM12 colon = test system: KM12 colon

Measured: growth

C[C@]12CC[C@@H]3c4ccc(O)cc4CC[C@H]3[C@@H]1CC[C@@H]2NS(=O)(=O)c1cccc(Br)c1
inactive: BT-549 breast 69.2% | MDA-MB-435 melanoma 48.4% | SW-620 colon 81.4% | MCF7 breast 37.5% | HCT-116 colon 44.2% | HCC-2998 colon 89.4% | KM12 colon 51.2%

Oc1ccc(Cc2ccc(O)c(C3CC(c4ccc(Cl)cc4)=NN3)c2)cc1C1CC(c2ccc(Cl)cc2)=NN1 (stereo not given)
active: MDA-MB-435 melanoma 3.35% | HCT-116 colon 1.4%
inactive: BT-549 breast 36.2% | SW-620 colon 13.6% | MCF7 breast 17.5% | HCC-2998 colon 11.3% | KM12 colon 12%

CC(C)COCC(CN(Cc1ccccc1)c1ccccc1)N1CCCC1 (stereo not given)
inactive: BT-549 breast 62.2% | MDA-MB-435 melanoma 72.4% | SW-620 colon 70.1% | MCF7 breast 45.8% | HCT-116 colon 36.7% | HCC-2998 colon 44.8% | KM12 colon 56.2%

Cn1cnc([N+](=O)[O-])c1S(=O)(=O)Oc1ccc(Cl)cc1
inactive: BT-549 breast 103% | MDA-MB-435 melanoma 78.8% | MCF7 breast 63.7% | HCC-2998 colon 83.1% | KM12 colon 84.9%
active: SW-620 colon -31% | HCT-116 colon -32.1%

Fc1ccc(-c2nc(Nc3ccc(-c4nc5ccccc5[nH]4)cc3)nc(N3CCOCC3)n2)cc1
active: BT-549 breast -73.6% | MDA-MB-435 melanoma -86.1% | SW-620 colon -74.2% | MCF7 breast -73.8% | HCT-116 colon -85.5% | HCC-2998 colon -89.9% | KM12 colon -91.3%

Cc1c(C(N)=O)sc2nc(SCC(=O)Nc3ccc(Cl)cc3)n(-c3ccccc3)c(=O)c12
inactive: BT-549 breast 69.1% | MDA-MB-435 melanoma 112% | SW-620 colon 128% | MCF7 breast 104% | HCT-116 colon 103% | HCC-2998 colon 109% | KM12 colon 118%

Cc1cc(C)n2nc(SCC(=O)Nc3sc4c(c3C(N)=O)CCC4)nc2n1
inactive: BT-549 breast 99.6% | MDA-MB-435 melanoma 108% | SW-620 colon 100% | MCF7 breast 107% | HCT-116 colon 97.2% | HCC-2998 colon 118% | KM12 colon 114%

CCC(C)CC(CC)NCCN1CCN(C(CC)CC(C)CC)C1=S (stereo not given)
active: MCF7 breast -60.9% | HCC-2998 colon -45.6%
inactive: BT-549 breast 78.6% | MDA-MB-435 melanoma 26.8% | SW-620 colon 29.1% | HCT-116 colon 16.4% | KM12 colon 24.4%

ClC1=C(Cl)C(=C2C(Cl)=C(Cl)C(Cl)=C2Cl)C(Cl)=C1Cl
inactive: BT-549 breast 107% | MDA-MB-435 melanoma 105% | SW-620 colon 102% | MCF7 breast 90.3% | HCT-116 colon 101% | HCC-2998 colon 109% | KM12 colon 104%

Cc1cc(C)c(OC(=O)CSc2nc3ccccc3c(=O)n2CCc2ccccc2)cc1C
inactive: BT-549 breast 104% | MDA-MB-435 melanoma 100% | SW-620 colon 103% | MCF7 breast 93.7% | HCT-116 colon 80.1% | HCC-2998 colon 102% | KM12 colon 92%

c1cnc2ccc3ncccc3c2c1
inactive: BT-549 breast 108% | MDA-MB-435 melanoma 129% | SW-620 colon 100% | MCF7 breast 92% | HCT-116 colon 95.7% | HCC-2998 colon 124% | KM12 colon 110%

CN1CCN(CC(=O)Nc2nc3c(s2)Nc2cc(Cl)c(Cl)cc2NC3=O)CC1
inactive: BT-549 breast 100% | MDA-MB-435 melanoma 107% | SW-620 colon 112% | MCF7 breast 104% | HCT-116 colon 100% | HCC-2998 colon 110% | KM12 colon 102%

COc1ccc(-c2cnnn2-c2cc(OC)c3c(c2)OCO3)cc1
active: MDA-MB-435 melanoma -57.5% | HCC-2998 colon -2.25%
inactive: BT-549 breast 34.8% | SW-620 colon 26.5% | MCF7 breast 17.8% | HCT-116 colon 13.6% | KM12 colon 11.8%

c1ccc(Nc2nnc(-c3cc(-c4cccnc4)n(-c4ccccc4)n3)s2)cc1
inactive: BT-549 breast 85.8% | MDA-MB-435 melanoma 80.7% | SW-620 colon 97.1% | MCF7 breast 95.7% | HCT-116 colon 76.8% | HCC-2998 colon 72.5% | KM12 colon 60.3%

ClC1C2CC(c3ccccc32)C1Cl (stereo not given)
inactive: BT-549 breast 102% | MDA-MB-435 melanoma 120% | SW-620 colon 110% | MCF7 breast 103% | HCT-116 colon 105% | HCC-2998 colon 110% | KM12 colon 116%

COc1ccc(-c2csc(NC(=O)c3cc(OC)c(OC)c(OC)c3)n2)cc1
inactive: BT-549 breast 106% | MDA-MB-435 melanoma 96.4% | SW-620 colon 102% | MCF7 breast 98.3% | HCT-116 colon 106% | HCC-2998 colon 112% | KM12 colon 108%

O=C1/C(=N/O)CCc2ccccc21
inactive: BT-549 breast 102% | MDA-MB-435 melanoma 95.6% | SW-620 colon 95% | MCF7 breast 96.3% | HCT-116 colon 83.6% | HCC-2998 colon 103% | KM12 colon 89.3%

Nc1nonc1-c1nc2ccccc2n1CC(=O)Nc1ccc2c(c1)COC2=O
active: MDA-MB-435 melanoma 5.9%
inactive: BT-549 breast 81.3% | SW-620 colon 59.1% | MCF7 breast 73.8% | HCT-116 colon 74.1% | HCC-2998 colon 92.3% | KM12 colon 64.4%

Cc1cc2cn3c4cccnc4[nH]c(=O)c3c2cc1C
active: MDA-MB-435 melanoma -20.7% | SW-620 colon -29.5% | MCF7 breast -36.9% | HCT-116 colon -85.3%
inactive: BT-549 breast 73.2% | HCC-2998 colon 60% | KM12 colon 13.1%

O=C(Nc1ncc([N+](=O)[O-])s1)c1cccc([N+](=O)[O-])c1
inactive: BT-549 breast 35.8% | MDA-MB-435 melanoma 31.4% | SW-620 colon 73.4% | MCF7 breast 50.7% | HCT-116 colon 34.1% | HCC-2998 colon 28.7% | KM12 colon 62.9%

C=C(C[C@@](O)(C(=O)Oc1ccccc1)C(=O)C1CCCCC1)c1ccccc1
inactive: BT-549 breast 105% | MDA-MB-435 melanoma 102% | SW-620 colon 107% | MCF7 breast 100% | HCT-116 colon 92.7% | HCC-2998 colon 105% | KM12 colon 105%

O=C(C(=O)N1CCOCC1)c1ccc(OC2OC(CO)C(O)C(O)C2O)cc1 (stereo not given)
inactive: BT-549 breast 108% | MDA-MB-435 melanoma 108% | SW-620 colon 105% | MCF7 breast 95.2% | HCT-116 colon 105% | HCC-2998 colon 127% | KM12 colon 112%

N#Cc1c(N2CCOCC2)nc2sc3cc(Cl)ccc3n2c1=N
inactive: BT-549 breast 129% | MDA-MB-435 melanoma 114% | SW-620 colon 98.3% | MCF7 breast 74.7% | HCT-116 colon 103% | HCC-2998 colon 122% | KM12 colon 82.3%

O=[P@@]1(c2ccccc2)O[C@H](COCc2ccccc2)[C@@H](OCc2ccccc2)[C@H](OCc2ccccc2)[C@H]1NCc1ccccc1
active: BT-549 breast 4.37% | MDA-MB-435 melanoma 9.72% | MCF7 breast 9.59% | HCT-116 colon 8.21%
inactive: SW-620 colon 21.6% | HCC-2998 colon 38.8% | KM12 colon 15.3%

CC1=C(C(=O)Nc2ccccc2)C(c2ccc3c(c2)OCCO3)NC(=O)N1 (stereo not given)
inactive: BT-549 breast 95.9% | MDA-MB-435 melanoma 102% | SW-620 colon 105% | MCF7 breast 94.7% | HCT-116 colon 97.6% | HCC-2998 colon 103% | KM12 colon 100%

COc1ccc(-c2cncn2-c2ccc(-c3nc4cc(OC)c(OC)c(OC)c4s3)cc2)cc1N
inactive: BT-549 breast 31.5% | MDA-MB-435 melanoma 47.6% | SW-620 colon 63.6% | MCF7 breast 39.9% | HCT-116 colon 36.3% | HCC-2998 colon 80.5% | KM12 colon 51.8%

Cc1ccc(NC(=O)CSc2nnc3n(Cc4ccccc4)c(=O)c4c(C)c(C(N)=O)sc4n23)cc1
active: HCT-116 colon 9.8%
inactive: BT-549 breast 74.3% | MDA-MB-435 melanoma 31.5% | SW-620 colon 53.7% | MCF7 breast 44.8% | HCC-2998 colon 34.3% | KM12 colon 51.2%

CC(=O)Oc1c(C)c(OC(C)=O)c2c(c1C(C)=O)OC1CC(=O)C(C(C)=O)=C(O)C21C (stereo not given)
inactive: BT-549 breast 90.4% | MDA-MB-435 melanoma 105% | SW-620 colon 105% | MCF7 breast 97% | HCT-116 colon 100% | HCC-2998 colon 102% | KM12 colon 105%

O=[N+]([O-])c1cnc(Sc2ccncn2)c([N+](=O)[O-])c1
active: HCT-116 colon -59%
inactive: BT-549 breast 111% | MDA-MB-435 melanoma 91.1% | SW-620 colon 26.4% | MCF7 breast 56.1% | HCC-2998 colon 102% | KM12 colon 107%

COc1ccc(C2CC(c3cccc(Nc4ccnc5cc(Cl)ccc45)c3)=NN2C=O)cc1 (stereo not given)
active: MDA-MB-435 melanoma -36% | HCT-116 colon 7.09%
inactive: BT-549 breast 30.9% | SW-620 colon 18.7% | MCF7 breast 22.4% | HCC-2998 colon 35.4% | KM12 colon 23.1%

Cn1cc(-c2nc(-c3c[nH]c4ncccc34)cs2)c2cccnc21
inactive: BT-549 breast 64.7% | SW-620 colon 60.4% | MCF7 breast 59% | HCT-116 colon 41.7% | HCC-2998 colon 76.1% | KM12 colon 52.1%
active: MDA-MB-435 melanoma 5.79%

COc1ccc2nccc(/C=C/c3ccnc4ccc(OC)cc34)c2c1
inactive: BT-549 breast 189% | MDA-MB-435 melanoma 111% | SW-620 colon 104% | MCF7 breast 88.1% | HCT-116 colon 102% | HCC-2998 colon 96.5% | KM12 colon 99.5%

CCCCCCCCCCCCNc1ncnc2[nH]ncc12
inactive: BT-549 breast 62.9% | MDA-MB-435 melanoma 71.7% | SW-620 colon 83.1% | MCF7 breast 59% | HCT-116 colon 53.3% | HCC-2998 colon 92.4% | KM12 colon 79.2%

CC(C)c1ccc(C(=O)Nc2sc3c(CN(C)C)c(O)ccc3c2C(N)=O)cc1
active: SW-620 colon -37.8% | MCF7 breast -16.2% | HCT-116 colon -46.5% | HCC-2998 colon -54.6% | KM12 colon 6.38%
inactive: BT-549 breast 64.4% | MDA-MB-435 melanoma 63%

CCN(CC)c1ccc(N=Nc2cc(Cl)ccc2Cl)c(NC(=O)CCC(=O)O)c1
inactive: BT-549 breast 120% | MDA-MB-435 melanoma 115% | SW-620 colon 105% | MCF7 breast 93.2% | HCT-116 colon 99.7% | HCC-2998 colon 107% | KM12 colon 101%
